S2 tox: cell viability loss in ATXN counter-screen | S2 cells (HEK-293 line with an ATXN2-luciferase reporter) viability, CellTiter-Fluor protease fluorescence, 24 h | Potency, µM (highest dose often 56.7 µM), actives largely listed as cytotoxic | actives 0.49% (n = 400,000); further: nearly all actives have a fitted effect of over 40% in size
ATXN2 expr inh: reduces ATXN2 reporter expression in HEK-293 cells. HEK-293 ATXN2-luciferase reporter, luminescence, 24 h. Potency, µM (highest dose often 57 µM), usual class: inhibitors. actives 0.72% (n = 360,000). AID 1745845; further: nearly all actives have a fitted effect of over 55% in size
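qHTS (up to 57 uM final) was run with 24 h compound exposure of reporter cells at 37 °C. Each well was multiplexed: SteadyGlo luminescence measured ATXN2-luciferase expression after a fluorogenic Gly-Phe-AFC viability readout (25 uM final).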
HepG2 tox: HepG2 cytotoxicity, counter-screen for TGF-b inhibitors | Potency, µM (highest dose often 46.1 µM), hits mostly cytotoxic | HepG2 CAGA-GFP viability, ATP luminescence, 18 h | actives 0.76% (n = 410,000)
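CellTiter-Glo luminescence gave cytotoxicity after 18 hours at 37 degrees C. The cells were HepG2 CAGA-GFP in 1% FBS DMEM, stimulated with 500 pg/mL TGF-beta after compound addition. %Activity was normalised to no-cell wells (complete cell-killing) and DMSO (no toxicity), and curves were fitted and classified.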
A549 tox: counter-screen for Nrf2 inhibitors: cytotoxicity in A549 cells; A549 ARE-Fluc cells, CellTiter-Fluor viability, 18-24 h; Potency, µM (titrated, usually from 46 µM), actives largely listed as inhibitors; actives 0.16% (n = 390,000)
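A549 ARE_Fluc cells in 5% FBS OPTI-MEM were exposed to compounds in concentration-response for 18-24 h at 37 deg C. Viability was read by CellTiter-Fluor fluorescence (Ex 405/Em 525) after 30 min, before the luciferase read.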
TGFb SMAD3 inh: inhibitors of TGF-b signaling. HepG2 CAGA-GFP TGF-b/SMAD3 reporter, GFP fluorescence, 18 h; TGF-beta stimulated, 500 pg/mL final. Potency, µM (series often up to 46.1 µM), actives largely listed as inhibitors. actives 1.2% (n = 410,000); further: nearly all actives have a fitted effect of over 65% in size
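Smad-responsive CAGA-GFP expression was quantified in HEPG2 cells exposed to compounds and 500 pg/mL final TGF-beta for 18 h at 37 degrees C; unstimulated wells defined full inhibition.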
Nrf2 inh: blocks Nrf2 signaling. A549 ARE-Fluc reporter, luciferase luminescence, 18-24 h. actives 2.1% (n = 360,000). Potency, µM (top dose mostly 46 µM), hits mostly inhibitors. AID 504444; further: nearly all actives have a fitted effect of over 60% in size
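Two sequential reads on A549 ARE_Fluc cells exposed to compound for 18-24 h: a CellTiter-Fluor fluorescence read for viability, then a luciferase luminescence read for Nrf2/ARE activity.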
Numbers stand for hits; i = inactive; ? = inconclusive; nt = no result given; [ ] = another dose, or the depositor's remark. Only some compounds are listed: those with a hit (about 3.8% of all), similar ones and a draw of the others. The call rests on the fitted dose curve; in most records, active means well fitted curve in the direction sought with a large enough effect; inconclusive means small, poorly fitted or top-dose-only effect, or another doubt; inactive means no such curve, though single readings can be large; an effect the other way counts as inactive or inconclusive.

SMILES	S2 tox	ATXN2 expr inh	HepG2 tox	A549 tox	TGFb SMAD3 inh	Nrf2 inh
COc1ccc(C(C)(O)c2nc(-c3cccc(C(C)C)c3)cs2)cc1 (centres undefined)	i	?	20µM	nt	?	nt
COc1ccccc1N(C(C)=O)C1=C(Cl)C(=O)c2ccccc2C1=O	nt	nt	11.2µM	nt	i	nt
CC(C)Cn1cc(C(=O)N2CCN(c3cccc(Cl)c3)CC2)c2c3ccccc3n(C)c2c1=O	?	?	i	?	?	21µM
CC(=O)Nc1ccc(S(=O)(=O)Oc2ccc(C(=S)N3CCCCC3)cc2)cc1	i	i	i	i	i	21µM
CCOC(=O)c1c(-c2ccc(C)o2)csc1NC(=S)NC(=O)c1cccs1	i	i	i	i	?	i
O=C(Cn1cc(SCc2ccc(C(F)(F)F)cc2)c2ccccc21)N1CCCC1	nt	nt	10µM	i	?	?
CCCNC(=O)C1(C)CCCN(CCC(=O)c2ccccc2)C1 (centres undefined)	i	i	14µM	nt	16µM	nt
Cn1c(N)c(C(=O)COC(=O)c2ccc(Br)o2)c(=O)n(C)c1=O	i	i	i	i	i	i
COc1ccc(NC(=S)NCc2ccccc2Cl)c(OC)c1	i	i	i	i	i	23µM
CC(C)(C)n1nnnc1C(c1cccs1)N(Cc1ccccc1)Cc1ccco1 (centres undefined)	i	i	i	i	?	20.6µM
O=C(O)c1ccc(NS(=O)(=O)c2cccc(S(=O)(=O)c3ccc(Cl)c(Cl)c3)c2)cc1	i	i	i	i	i	i
O=C(/C=C/c1ccc(O)cc1)c1ccc(NC2=C(N3CCCCC3)C(=O)c3ccccc3C2=O)cc1	?	?	i	?	6.3µM	15µM
O=C(CC1C[C@H](C(=O)N2CCOCC2)[C@@]2(CCC3CCCC3)c3[nH]c4ccccc4c3CCN2C1=O)NCC12CC3CC(CC(C3)C1)C2 (some centres undefined)	i	i	i	?	i	23µM
COc1ccc(S(=O)(=O)N2CCCCC2)cc1NC(=O)CSc1ncnc2ccccc12	?	i	i	i	i	i
CC(=O)c1ccc(-c2ccc(-c3cc(=O)oc4c(C(C)C)ccc(C)c34)cc2)cc1	i	?	i	i	i	23.1µM
O=C(Nc1ccccc1)N1N=CCC1c1ccccc1 (centres undefined)	i	i	i	i	i	i
CCN(CC(=O)Nc1c(F)cccc1F)C(=O)c1ccc(N2CCCCC2)c([N+](=O)[O-])c1	i	i	i	i	?	16µM
Cc1ccc(Cl)cc1NS(=O)(=O)c1ccc2oc(=O)c3ncn(C)c3c2c1	nt	nt	10µM	i	15.8µM	?
CC(=O)NC(c1ccc(C)cc1)c1cc([N+](=O)[O-])c2cccnc2c1O (centres undefined)	i	?	i	?	?	11.6µM
C[C@@H]1CN([C@@H](C)CO)C(=O)c2cc(C#CC3CCCCC3)cnc2O[C@@H]1CN(C)S(=O)(=O)c1ccc(F)cc1	20µM	?	i	nt	?	nt
CN(c1ccccc1)S(=O)(=O)c1cccc(NC(=O)CSc2nncs2)c1	i	i	i	i	?	21µM
Cc1cc(Nc2cccc(C(F)(F)F)c2)nc2ccc(NC(=O)c3cccc(Cl)c3)cc12	i	?	13µM	18µM	?	26µM
COC(=O)C1=C(C)N(Cc2ccccc2)C(=NCc2cccc(C(F)(F)F)c2)N[C@H]1c1cccc(C(F)(F)F)c1	18µM	28µM	18µM	i	10µM	?
Cc1ccc(C(=O)N2CCN(c3ccccc3)CC2)cc1S(=O)(=O)N1CCCC1	i	i	i	i	i	21µM
CCOCCCn1c(=S)[nH]c2cc(C(=O)NCCCN(CC)CC)ccc2c1=O	i	i	i	i	i	i
SMILES	S2 tox	ATXN2 expr inh	HepG2 tox	A549 tox	TGFb SMAD3 inh	Nrf2 inh
COCCN1C(=O)c2[nH]nc(-c3ccccc3O)c2C1c1ccc(OCc2ccccc2)c(OC)c1 (centres undefined)	nt	nt	i	i	?	?
CCCCCCN1C=CC(=C2C(=O)c3ccccc3C2=O)C=C1	i	?	i	i	i	?
COc1cc(C(=O)Nc2ccc(C(=O)c3cccs3)cc2)cc(OC)c1OC	i	nt	i	i	i	21µM
CC(=O)Nc1ccc(NC(=O)COC(=O)CCc2nc3ccccc3s2)cc1	i	i	i	i	i	i
CC1=C(/C=C/C(C)=C/C=C/C(C)=C\C(=O)O)C(C)(C)CCC1	i	i	i	i	i	i
COc1cc(C(=O)N2CCC(n3cnc4cc(F)ccc43)CC2)cc(OC)c1OC	i	i	i	i	i	i
Cc1onc(-c2ccccc2Cl)c1C(=O)c1ccccc1	i	i	i	i	i	i
Cc1noc(/C=C/c2ccco2)c1S(=O)(=O)N1CCC(C(=O)Nc2ccc(F)c(Cl)c2)CC1	nt	nt	i	i	2.51µM	?
CCOC(=O)C1CCCN(C(=O)Cn2ncc3c(C)n(Cc4ccccc4Cl)c(C)c3c2=O)C1 (centres undefined)	nt	nt	i	i	?	?
CC(C)CN=C(NS(=O)(=O)c1ccccc1)C(Cl)(Cl)Cl	?	?	11µM	?	?	i
CCOC(=O)Cc1ccc(NC(=O)N(Cc2ccc(CC)cc2)Cc2cn[nH]c2-c2ccc(OC)cc2)cc1	nt	nt	i	i	?	i
C=CCNC(=S)NNC(=O)c1cccn(Cc2cccc(Cl)c2)c1=O	i	i	i	i	i	i
CC(O)(c1ccc(F)c(F)c1)c1nc(-c2ccc3ccccc3c2)cs1 (centres undefined)	i	i	i	nt	?	nt
CCCCCCCCN1C(=O)[C@H](CC(=O)NCCCC)C[C@@]2(C(=O)OC)CCCCC=C12	28.2µM	i	nt	nt	nt	nt
COC(=O)c1ccccc1NC(=O)C1=CC(c2cccs2)=NS(=O)(=O)N1C	i	i	i	i	?	?
O=C(/C=C/c1ccc([N+](=O)[O-])cc1)Nc1ncc([N+](=O)[O-])s1	?	nt	i	i	12.6µM	?
O=C(Nc1ccc([N+](=O)[O-])cc1)Nc1nc(-c2ccc(Cl)s2)cs1	14µM	7.9µM	10µM	?	?	?
COC(=O)c1ccccc1Nc1ccnc(Cl)n1	i	i	20µM	i	i	i
O=C(Nc1cccc(Cl)c1)c1cccc(Oc2ccc([N+](=O)[O-])cc2Cl)c1	?	nt	i	i	15.8µM	20.6µM
Cc1ccc(S(=O)(=O)N2CCCCC2)cc1NC(=O)COC(=O)c1cccc(O)c1	i	nt	11µM	nt	i	nt
CC1=CC(C)(C)N2C(=O)C(=O)c3cc(OC(=O)c4ccco4)cc1c32	?	i[11.3 µM]	i	i	?	i
CC(=O)c1ccc(-c2cccc(C3C4C=CCCC4(C)C(=O)N3Cc3ccccc3)c2)cc1 (centres undefined)	nt	nt	i	i	18µM	?
CC(C)C[C@H](NC(=O)c1nc[nH]c1C(=O)NCC(=O)OC(C)(C)C)C(=O)OC(C)(C)C	?	i	i	i	?	?
COc1ccc(-c2noc(C3CCCN(S(=O)(=O)c4cccc(Cl)c4C)C3)n2)cc1OC (centres undefined)	i	i	i	i	i	?

From PubChem BioAssay
